Reference: PubChem BioAssay
For some assays here: Potency and affinity values are given separately. Calls of active or inactive are those of the source. Unless noted, no rule for the calls is given here.

What was measured:
[1] = antimalarial activity against Dd2 strain (AID 2302;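 active = growth inhibition above 50% at the single 2 µM test dose, taken to imply half-maximal potency below 2 µM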;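 also: 0% = DMSO untreated growth and 100% = chloroquine plus artemisinin killed control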); conditions: P. falciparum Dd2 in RBCs, LDH growth readout, 72 h; at 2 µM; hits give high values
[2] = human hepatoma cell viability loss – ATP luminescence, cytotoxicity control for P. falciparum antimalarial project, primary screen (AID 2303;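 active = inhibition above 50%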;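 also: 0% = DMSO wells and 100% = digitonin-killed cells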); conditions: HepG2 viability, 24-48 h, at 10 µM, hits give high values
[3] = biological target: L-lactate dehydrogenase (Plasmodium falciparum (isolate CDC / Honduras)) (UniProt Q27743); test: PfLDH activity inhibition – cell lysate, 3D7 strain, counter-screen for P. falciparum growth inhibition project (AID 2304);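 also: 0% = vehicle and 100% = reference inhibitor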; conditions: P. falciparum 3D7 crude extract, LDH APAD/NBT absorbance; at 2 µM; hits give high values
[4] = inhibition of 3D7 malaria parasite growth – strain 3D7 (AID 2306);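 also: 0% = DMSO wells and 100% = chloroquine plus artemisinin control wells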; conditions: P. falciparum 3D7 erythrocytic growth, LDH absorbance, 72 h; at 2 µM; hits give high values
[5] = biological target: Calcium-dependent protein kinase 1 (Plasmodium falciparum (isolate 3D7)) (UniProt P62344); test: PfCDPK1 kinase inhibitors, biochemical, TCAMS library (AID 1159585; cut-off not given, nearly all actives have IC50 up to about 0.98 µM;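 also: inhibitors leave more ATP so luminescence rises with inhibition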); conditions: recombinant PfCDPK1, Kinase-Glo ATP depletion luminescence
[6] = biological target: Plasmodium falciparum protein kinase 6 (PK6, PF3D7_1337100) (UniProt Q8IDW1); test: PfPK6 kinase inhibitors, biochemical, TCAMS library (AID 1159586); conditions: recombinant PfPK6, Kinase-Glo ATP depletion luminescence
[7] = biological target: Protein kinase 7 (PK7), Plasmodium falciparum 3D7 (PF3D7_0213400) (UniProt Q7YTF7); test: inhibition of Plasmodium PK7 catalytic activity – biochemical, TCAMS antimalarial set, Kinase-Glo luminescence (AID 1159587); conditions: recombinant PfPK7, Kinase-Glo ATP depletion luminescence
[8] = biological target: Calcium-dependent protein kinase 4 (Plasmodium falciparum (isolate 3D7)) (UniProt Q8IBS5); test: PfCDPK4 kinase inhibitors, biochemical, TCAMS library (AID 1159588; cut-off not given, nearly all actives have IC50 up to about 0.91 µM); conditions: recombinant PfCDPK4, Kinase-Glo ATP depletion luminescence
Calcium-dependent protein kinase 4 (Plasmodium falciparum (isolate 3D7)), sequence (Q8IBS5 whole entry, looked up): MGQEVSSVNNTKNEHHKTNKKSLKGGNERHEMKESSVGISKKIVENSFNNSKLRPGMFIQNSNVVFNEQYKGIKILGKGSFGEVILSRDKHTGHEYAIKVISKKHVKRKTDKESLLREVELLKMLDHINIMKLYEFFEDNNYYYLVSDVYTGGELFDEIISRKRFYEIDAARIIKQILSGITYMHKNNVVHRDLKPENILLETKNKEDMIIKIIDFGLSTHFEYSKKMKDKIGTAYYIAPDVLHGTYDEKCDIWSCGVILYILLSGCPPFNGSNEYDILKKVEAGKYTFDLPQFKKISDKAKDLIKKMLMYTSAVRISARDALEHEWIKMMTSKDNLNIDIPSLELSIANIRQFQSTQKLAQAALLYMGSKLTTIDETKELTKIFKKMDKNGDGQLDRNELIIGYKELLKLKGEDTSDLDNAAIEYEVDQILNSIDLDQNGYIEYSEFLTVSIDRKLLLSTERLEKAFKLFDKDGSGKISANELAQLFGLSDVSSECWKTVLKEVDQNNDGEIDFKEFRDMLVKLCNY

Plasmodium falciparum protein kinase 6 (PK6, PF3D7_1337100), sequence (Q8IDW1 1-305): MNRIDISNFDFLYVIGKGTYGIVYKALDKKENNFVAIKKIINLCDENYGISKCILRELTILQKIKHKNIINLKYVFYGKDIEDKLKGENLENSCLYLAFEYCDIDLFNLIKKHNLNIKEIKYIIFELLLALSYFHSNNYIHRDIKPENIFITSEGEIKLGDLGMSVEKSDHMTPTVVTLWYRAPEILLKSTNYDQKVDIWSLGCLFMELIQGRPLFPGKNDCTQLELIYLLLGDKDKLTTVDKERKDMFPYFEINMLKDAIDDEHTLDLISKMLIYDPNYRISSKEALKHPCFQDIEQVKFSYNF
L-lactate dehydrogenase (Plasmodium falciparum (isolate CDC / Honduras)), sequence (Q27743 whole entry, looked up): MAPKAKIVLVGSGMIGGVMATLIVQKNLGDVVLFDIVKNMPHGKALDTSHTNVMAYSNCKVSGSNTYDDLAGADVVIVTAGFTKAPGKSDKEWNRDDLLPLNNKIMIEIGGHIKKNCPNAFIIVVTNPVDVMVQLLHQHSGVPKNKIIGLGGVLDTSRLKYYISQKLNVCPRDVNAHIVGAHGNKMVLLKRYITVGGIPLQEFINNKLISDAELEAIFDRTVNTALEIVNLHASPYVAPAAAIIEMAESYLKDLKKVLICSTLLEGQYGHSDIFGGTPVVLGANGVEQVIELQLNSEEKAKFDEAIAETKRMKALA
Calcium-dependent protein kinase 1 (Plasmodium falciparum (isolate 3D7)), sequence (P62344 whole entry, looked up): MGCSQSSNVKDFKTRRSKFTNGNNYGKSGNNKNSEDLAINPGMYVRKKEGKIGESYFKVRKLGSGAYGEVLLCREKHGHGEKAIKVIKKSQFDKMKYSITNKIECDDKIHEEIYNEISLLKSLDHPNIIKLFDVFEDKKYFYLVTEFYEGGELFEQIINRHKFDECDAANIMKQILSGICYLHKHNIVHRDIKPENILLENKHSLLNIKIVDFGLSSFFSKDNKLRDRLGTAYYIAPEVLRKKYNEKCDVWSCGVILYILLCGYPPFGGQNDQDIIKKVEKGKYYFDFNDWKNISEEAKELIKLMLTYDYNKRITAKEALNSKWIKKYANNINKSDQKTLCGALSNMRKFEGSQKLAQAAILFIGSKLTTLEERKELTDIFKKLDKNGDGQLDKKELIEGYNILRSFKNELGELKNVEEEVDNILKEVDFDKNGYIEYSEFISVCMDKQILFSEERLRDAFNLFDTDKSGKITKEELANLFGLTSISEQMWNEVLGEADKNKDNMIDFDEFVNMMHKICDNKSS
Protein kinase 7 (PK7), Plasmodium falciparum 3D7 (PF3D7_0213400), sequence (Q7YTF7 1-343): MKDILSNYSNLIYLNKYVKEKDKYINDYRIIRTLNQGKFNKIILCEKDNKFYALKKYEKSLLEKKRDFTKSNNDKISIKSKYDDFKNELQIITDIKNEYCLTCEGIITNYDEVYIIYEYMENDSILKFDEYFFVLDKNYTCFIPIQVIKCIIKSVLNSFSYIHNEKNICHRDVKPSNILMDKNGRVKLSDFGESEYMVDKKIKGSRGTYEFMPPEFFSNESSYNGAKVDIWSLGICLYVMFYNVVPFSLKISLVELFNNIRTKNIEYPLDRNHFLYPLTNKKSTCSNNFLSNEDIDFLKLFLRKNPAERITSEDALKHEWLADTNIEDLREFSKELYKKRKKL

CCC(=O)OC(CCN(CC)CC)(c1ccccc1)c1ccccc1
active: growth inhibition [4] 98%
inactive: growth inhibition [1] 6% | inhibition [2] 30% | inhibition [3] 4% | outcome [5] | outcome [6] | outcome [7] | outcome [8]

Cc1cc(NC(=O)Nc2ccc3ncccc3c2)c2ccccc2n1
active: growth inhibition [4] 93%
inactive: growth inhibition [1] 27% | inhibition [2] 6% | inhibition [3] -3% | outcome [5] | outcome [6] | outcome [7] | outcome [8]

Cc1ccn2c(C(=O)N3CCN(c4cccc5c4nc(-c4ccoc4)n5Cc4ccccn4)CC3)c(C)nc2c1
inactive: inhibition [2] 2% | inhibition [3] -1% | outcome [5] | outcome [6] | outcome [7] | outcome [8]
active: growth inhibition [1] 99% | growth inhibition [4] 98%

Cc1cc(-c2ccc(CNC3Cc4ccccc4C3)cc2)ccc1S(=O)(=O)NCCN1CCCC1
active: growth inhibition [1] 73% | inhibition [2] 99% | growth inhibition [4] 101%
inactive: inhibition [3] 0% | outcome [5] | outcome [6] | outcome [7] | outcome [8]

COc1cc(Nc2ccc3cc(S(=O)(=O)N4CCCCC4C)ccc3n2)cc(OC)c1OC (stereo not given)
inactive: inhibition [2] -5% | inhibition [3] -1% | outcome [5] | outcome [6] | outcome [7] | outcome [8]
active: growth inhibition [1] 78% | growth inhibition [4] 88%

S=c1nc(-c2ccccc2)n2ccsc2n1
active: growth inhibition [4] 95%
inactive: growth inhibition [1] 0% | inhibition [2] 3% | inhibition [3] -6% | outcome [5] | outcome [6] | outcome [7] | outcome [8]

CC1(C)N=C(N)N=C(N)N1OCCSCCON1C(N)=NC(N)=NC1(C)C
inactive: inhibition [2] 34% | inhibition [3] -4% | outcome [5] | outcome [6] | outcome [7] | outcome [8]
active: growth inhibition [1] 81% | growth inhibition [4] 95%

c1ccc(-c2[nH]ncc2Nc2ccnc3ccccc23)nc1
active: growth inhibition [1] 98% | growth inhibition [4] 100%
inactive: inhibition [2] 36% | inhibition [3] 1% | outcome [5] | outcome [6] | outcome [7] | outcome [8]

Cc1sc(CNCCCNc2cc(=O)c3ccccc3[nH]2)c(C(F)(F)F)c1C
active: growth inhibition [1] 70% | growth inhibition [4] 99%
inactive: inhibition [2] -12% | inhibition [3] 1% | outcome [5] | outcome [6] | outcome [7] | outcome [8]

O=S(=O)(c1ccc(OC(F)(F)F)cc1)C1C[C@H]2CC[C@@H](C1)N2S(=O)(=O)c1ccc(Cl)c(C(F)(F)F)c1 (stereo not given in full)
active: growth inhibition [1] 95% | growth inhibition [4] 100%
inactive: inhibition [2] 1% | inhibition [3] -5% | outcome [5] | outcome [6] | outcome [7] | outcome [8]

CCN(CC)CCN(Cc1ccc(-c2ccc(C(F)(F)F)cc2)cc1)C(=O)Cn1c(CCc2ccc(F)c(F)c2)nc(=O)c2ccccc21
inactive: inhibition [2] 31% | inhibition [3] 3% | outcome [5] | outcome [6] | outcome [7] | outcome [8]
active: growth inhibition [1] 62% | growth inhibition [4] 99%

CC1(C)CN2CCCC2c2cc(NC(=O)/C=C/c3ccccc3Cl)ccc21 (stereo not given)
active: growth inhibition [1] 76% | growth inhibition [4] 88%
inactive: inhibition [2] 20% | inhibition [3] 0% | outcome [5] | outcome [6] | outcome [7] | outcome [8]

Cc1cc2c(cc1C(F)(F)F)N(C(=O)Nc1cnc(OCCN(C)C)c(C(F)(F)F)c1)CC2
active: growth inhibition [4] 88%
inactive: growth inhibition [1] 25% | inhibition [2] 28% | inhibition [3] -2% | outcome [5] | outcome [6] | outcome [7] | outcome [8]

c1ccc(-c2[nH]c3ccccc3c2CN2CCC(N3CCCCC3)CC2)nc1
active: growth inhibition [1] 82% | growth inhibition [4] 101%
inactive: inhibition [2] 13% | inhibition [3] -3% | outcome [5] | outcome [6] | outcome [7] | outcome [8]

N#Cc1cccc(NC(=O)Nc2cccc(OC3CCN(Cc4ccccc4)CC3)c2)c1
inactive: growth inhibition [1] 48% | inhibition [2] 5% | inhibition [3] 1% | outcome [5] | outcome [6] | outcome [7] | outcome [8]
active: growth inhibition [4] 100%

Cc1ccc(Nc2nc(NN=Cc3ccc(-c4ccc([N+](=O)[O-])cc4)o3)nc(N3CCOCC3)n2)cc1Cl
active: growth inhibition [4] 95%
inactive: growth inhibition [1] 47% | inhibition [2] 12% | inhibition [3] -1% | outcome [5] | outcome [6] | outcome [7] | outcome [8]

COc1ccc2ncc(F)c(CCN3C[C@H](CNCc4ccc5c(c4)OCCO5)[C@H](O)C3)c2n1
inactive: growth inhibition [1] 35% | inhibition [2] 18% | inhibition [3] 7% | outcome [5] | outcome [6] | outcome [7] | outcome [8]
active: growth inhibition [4] 94%

CN1CCC(NCc2cccc(-c3cnc(NCc4ccccc4)nc3)c2)CC1
active: growth inhibition [1] 67% | growth inhibition [4] 102%
inactive: inhibition [2] 12% | inhibition [3] 4% | outcome [5] | outcome [6] | outcome [7] | outcome [8]

CC(=O)Nc1ccc(CN2CCC(CNC(=O)c3cc(-c4cccc(C(F)(F)F)c4)cs3)C2)cc1 (stereo not given)
active: growth inhibition [4] 97%
inactive: growth inhibition [1] 3% | inhibition [2] 24% | inhibition [3] 2% | outcome [5] | outcome [6] | outcome [7] | outcome [8]

CCn1c(C)c(C)c2cc(C(=O)Nc3ccon3)ccc21
inactive: inhibition [2] 3% | inhibition [3] -3% | outcome [5] | outcome [6] | outcome [7] | outcome [8]
active: growth inhibition [1] 93% | growth inhibition [4] 95%

NS(=O)(=O)c1ccc(CNc2ccc3ncc(-c4ccc(Cl)cc4)n3n2)cc1
active: growth inhibition [1] 99% | growth inhibition [4] 96%
inactive: inhibition [2] 26% | inhibition [3] -4% | outcome [5] | outcome [6] | outcome [7] | outcome [8]

OC1CCCN(Cc2ccc(-c3ccc(-c4nc5ccccc5[nH]4)cc3)cc2)C1 (stereo not given)
active: growth inhibition [1] 77% | growth inhibition [4] 100%
inactive: inhibition [2] 46% | inhibition [3] -4% | outcome [5] | outcome [6] | outcome [7] | outcome [8]

N#CCCn1nc(-c2ccc(Cl)cc2)c2c(c1=O)CCCC2
inactive: growth inhibition [1] 32% | inhibition [2] 0% | inhibition [3] -1% | outcome [5] | outcome [6] | outcome [7] | outcome [8]
active: growth inhibition [4] 94%

CC1(C)N=C(N)N=C(N)N1OCCCNC(=O)c1ccc([N+](=O)[O-])cc1
active: growth inhibition [1] 97% | inhibition [2] 57% | growth inhibition [4] 92%
inactive: inhibition [3] 2% | outcome [5] | outcome [6] | outcome [7] | outcome [8]

COc1ccc(CN(C)CCCc2ccc(NC(=O)c3cc4ccccc4[nH]3)cc2)cc1OC
active: growth inhibition [4] 97%
inactive: growth inhibition [1] 31% | inhibition [2] 39% | inhibition [3] -5% | outcome [5] | outcome [6] | outcome [7] | outcome [8]

COc1ccc(CNC2CCN(C)CC2)cc1-c1ccc(S(=O)(=O)NCc2ccccc2)cc1
active: growth inhibition [1] 99% | inhibition [2] 56% | growth inhibition [4] 100%
inactive: inhibition [3] 5% | outcome [5] | outcome [6] | outcome [7] | outcome [8]

COc1ccc(S(=O)(=O)N(CC(=O)NN=C(C)c2cccs2)c2cc(C)cc(C)c2)cc1OC
active: growth inhibition [4] 97%
inactive: growth inhibition [1] 43% | inhibition [2] 12% | inhibition [3] -1% | outcome [5] | outcome [6] | outcome [7] | outcome [8]

O=C(Nc1ccccc1-c1nc2ccccc2s1)C(Cl)(Cl)Cl
active: growth inhibition [1] 99% | growth inhibition [4] 97%
inactive: inhibition [2] 12% | inhibition [3] -7% | outcome [5] | outcome [6] | outcome [7] | outcome [8]

CC(C)C[C@H](Nc1ccc(C#N)c2ccccc12)C(=O)NC(C)(C)C12CC3CC(CC(C3)C1)C2
active: growth inhibition [4] 96%
inactive: growth inhibition [1] 30% | inhibition [2] 19% | inhibition [3] -1% | outcome [5] | outcome [6] | outcome [7] | outcome [8]

Nc1c2ccccc2nc2cc(C(F)(F)F)ccc12
inactive: growth inhibition [1] 49% | inhibition [2] 8% | inhibition [3] 1% | outcome [5] | outcome [6] | outcome [7] | outcome [8]
active: growth inhibition [4] 101%

C=CCc1cc(Cc2cnc(N)nc2N)cc(CCC)c1OC
inactive: growth inhibition [1] 1% | inhibition [2] 3% | inhibition [3] 0% | outcome [5] | outcome [6] | outcome [7] | outcome [8]
active: growth inhibition [4] 83%

Fc1cccc(COc2ccc(Nc3ncnc4sc(C#CCNC5CCCC5)cc34)cc2Cl)c1
active: growth inhibition [1] 78% | growth inhibition [4] 100%
inactive: inhibition [2] 3% | inhibition [3] 3% | outcome [5] | outcome [6] | outcome [7] | outcome [8]

O=C(NC1CCC1)C1CCN(C(c2ccccc2)c2cc(F)cc(F)c2)CC1 (stereo not given)
inactive: inhibition [2] 0% | inhibition [3] -2% | outcome [5] | outcome [6] | outcome [7] | outcome [8]
active: growth inhibition [1] 72% | growth inhibition [4] 94%

CCc1cn2c3c(cc(C(=O)N[C@@H](Cc4ccccc4)[C@H](O)CNC4CCCC4)cc13)N(C)S(=O)(=O)CC2
inactive: inhibition [2] 6% | inhibition [3] -8% | outcome [5] | outcome [6] | outcome [7] | outcome [8]
active: growth inhibition [1] 99% | growth inhibition [4] 100%

CC(CN1CCN(C)CC1)C(=O)Nc1ccc(-c2cccc(-c3nc4ccc(C(F)(F)F)cc4[nH]3)c2)cc1 (stereo not given)
active: growth inhibition [1] 96% | growth inhibition [4] 99%
inactive: inhibition [2] 16% | inhibition [3] -6% | outcome [5] | outcome [6] | outcome [7] | outcome [8]

O=C(N[C@H]1CCN(Cc2ccc(OCCCN3CCCCC3)cc2)C1)c1ccc(Cl)c(Cl)c1
active: growth inhibition [4] 102%
inactive: growth inhibition [1] 36% | inhibition [2] 27% | inhibition [3] 0% | outcome [5] | outcome [6] | outcome [7] | outcome [8]

COc1ccc2nccc([C@@H](O)CN3CCC(NC(=O)c4ccc(-c5ccc(C#N)cc5)cc4)CC3)c2c1
active: growth inhibition [1] 91% | growth inhibition [4] 101%
inactive: inhibition [2] 42% | inhibition [3] 4% | outcome [5] | outcome [6] | outcome [7] | outcome [8]

NC(=O)c1cc2nc(NC3CCC3)nc(Nc3cccc4[nH]ncc34)c2[nH]1
inactive: inhibition [2] 9% | inhibition [3] 4% | outcome [5] | outcome [6] | outcome [7] | outcome [8]
active: growth inhibition [1] 62% | growth inhibition [4] 100%

COc1ccc2nc3cc(Cl)ccc3c(N)c2c1
inactive: inhibition [3] -5% | outcome [5] | outcome [6] | outcome [7] | outcome [8]
active: growth inhibition [1] 100% | inhibition [2] 100% | growth inhibition [4] 102%

CCc1nc(N)nc(N)c1-c1ccc(C(C)C)cc1
active: growth inhibition [4] 92%
inactive: growth inhibition [1] -4% | inhibition [2] 3% | inhibition [3] 1% | outcome [5] | outcome [6] | outcome [7] | outcome [8]
